Screens (PubChem BioAssay)
Only a selection was taken, and hits are over-represented in it overall.
Pf Dd2 inh: Plasmodium falciparum Dd2 growth inhibition. hit rate 4.3% among 120,000. P. falciparum Dd2 growth, SYBR Green, 72 h. Potency, µM (top dose mostly 28.9 µM), for the others: at the top dose activity, negative = inhibition, most hits filed as inhibitors; active = well fitted inhibition curve with a large enough effect;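 also: plate controls were DMSO vehicle for no effect and reference drug for full effect; nearly all actives have a fitted effect of over 65% in size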
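Readout: SYBR Green fluorescence, 485 nm excitation, 535 nm emission, after ~16 h lysis at 37C. Before that, Dd2-infected red cells (2.5% hematocrit) grew 72 h with compound, 29 uM top final concentration.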
* = called active by the depositor; [ ] = dose if it differs, or a comment. Potency is read from the fitted curve at half-maximal effect.

Screening CC(C)(O)CCc1cccc(C(=O)NCCNc2cccnc2)c1 returned Pf Dd2 inh -27%.
OCc1cccc(-c2ccc3ncc(Nc4ccccc4Cl)n3n2)c1 was read as Pf Dd2 inh 4µM*.
`COCCNc1oc(-c2ccccc2)nc1S(=O)(=O)c1ccc(Br)cc1` gave Pf Dd2 inh -13%.
Screening CCc1ccc(CNC(=O)c2ccc(CN3C(=O)NC4(CCOCC4)C3=O)cc2)cc1 returned Pf Dd2 inh inactive.
For CC1CCN(S(=O)(=O)c2cn(CC(=O)Nc3ccc(F)cc3)c(=O)c3ccccc23)CC1 the results were Pf Dd2 inh inactive.
Screening CCCN1CCNc2cc(Nc3ccccc3)ncc2C1 returned Pf Dd2 inh 8.9µM*.
Cc1ccc(C)c(C(=O)N2CCC3(CC2)N=C(c2ccccc2)NO3)c1 was read as Pf Dd2 inh inactive.
Cc1nc(-c2ccco2)cc([C@H]2CN3CC[C@H]2C[C@@H]3CNCC2CCCCC2)n1 was read as Pf Dd2 inh 3.2µM*.
For COCC1CN(C(C)=O)CC12CCN(Cc1sccc1C)CC2 (stereo not given) the results were Pf Dd2 inh 3%.
For O=C(c1ccc(Cl)nc1)N1CCCC(c2nn(-c3ccc(F)cc3)c(=O)[nH]2)C1 (stereo not given) the results were Pf Dd2 inh -16%.
Screening CCCC1=Nc2cc(C(=O)NCCc3ccc(OCC)cc3)ccc2Sc2ccccc21 returned Pf Dd2 inh -29%.
Screening COc1ccc(-c2nc3c(c(=O)[nH]2)CCN(C(=O)Nc2ccc4c(c2)CCC4)C3)cc1 returned Pf Dd2 inh inactive.
Screening CC(=O)N(C[C@H]1O[C@@H](CC(=O)NC(C)C)[C@H](O)[C@@H]1O)C[C@H]1O[C@@H](CC(=O)NC(C)C)[C@H](O)[C@@H]1O returned Pf Dd2 inh 21%.
For COc1cc(OC)cc(C(=O)N2CCC(n3cc(-c4nc(C)no4)nn3)C2)c1 (stereo not given) the results were Pf Dd2 inh inactive.
`COCCNc1nc2cc(-c3nc(-c4cccnn4)no3)ccc2n1C` gave Pf Dd2 inh 6.3µM*.
For CC1=NS(=O)(=O)N(C)C=C1C(=O)OCc1noc(-c2ccccc2Cl)n1 the results were Pf Dd2 inh 16%.
For COc1cccc([S+](=O)([O-])N2CCC(N3CCOC3=O)CC2)c1 the results were Pf Dd2 inh 10%.
For Cc1ccc(Nc2c(-c3ccsc3)nc3c(C)cccn23)cc1 the results were Pf Dd2 inh inactive.
`COc1ccc(S(=O)(=O)c2c(O)c3ccc(C(=O)NCc4ccc(F)cc4)cc3[nH]c2=O)cc1` gave Pf Dd2 inh -17%.
Screening COc1ccc(-c2nc3cc(C)ccn3c2NC(=O)c2ccc(F)cc2)cc1 returned Pf Dd2 inh 21%.
Screening COc1ccccc1-c1cc([C@H]2CN3CC[C@H]2C[C@@H]3COC(=O)Nc2cccc(C(C)=O)c2)nc(C)n1 returned Pf Dd2 inh -4%.
Screening O=C(NCCc1ccccc1)c1ccc(Cn2c(SCc3ccc(F)cc3)nc3cccnc32)cc1 returned Pf Dd2 inh inactive.
For COCC(=O)N1CCc2nc(C(C)C)nc(-c3ccc(O)cc3)c2C1 the results were Pf Dd2 inh 11%.
`COc1ccccc1N1CCN([C@@H]2[C@H](O)[C@H](CO)O[C@@H]2CN)CC1` gave Pf Dd2 inh 31%.
`CC(=O)N(Cc1cccnc1)c1nc2c(C)c(C)ccc2s1` gave Pf Dd2 inh inactive.
For CC(=O)c1cccc(NC(=O)NC[C@H]2C[C@@H]3CCN2C[C@@H]3c2cc(-c3cccs3)nc(C)n2)c1 the results were Pf Dd2 inh inactive.
`COc1cc2c(cc1OCc1ccccc1)N(C(=O)Cc1ccc3c(c1)OCO3)CC21CCN(C)CC1` gave Pf Dd2 inh inactive.
For COc1cccc(Cn2c(Cc3c[nH]c4ccccc34)n[nH]c2=O)c1 the results were Pf Dd2 inh -8%.
Screening CN(CC(=O)N1CCc2c(c(-c3nncn3Cc3ccccc3)nn2C)C1)S(=O)(=O)c1cnc[nH]1 returned Pf Dd2 inh -15%.
For CCNC(=O)[C@@H]1C[C@H](N)CN1S(=O)(=O)c1cnn(CC)c1C the results were Pf Dd2 inh -9%.
`COc1ccc(CNC(=O)Nc2cn(CC(C)C)c(=O)c3ccccc23)c(OC)c1` gave Pf Dd2 inh inactive.
`O=C(CN1CCOCC1)N1CCNc2cnc(Nc3ccc(-n4ccnc4)cc3)nc2C1` gave Pf Dd2 inh 12%[44.1 µM].
Screening CCc1ccc(CNC(=O)c2nnn3cc(C)[nH]c(=O)c23)cc1 returned Pf Dd2 inh 7.9µM*.
CC(C)CCC1=NC2(CCN(C(=O)CCN3CCCCC3=O)CC2)C(=O)N1 was read as Pf Dd2 inh -12%.
Screening Cc1ccc(CCN2CCCCC23Cc2ccccc2CN([S+](C)(=O)[O-])C3)cc1 (stereo not given) returned Pf Dd2 inh 10µM*.
CC(C)(C)c1ccc(-c2nc(SCCCOc3ccccc3)n3[nH]c(=O)cc3n2)cc1 was read as Pf Dd2 inh 10µM*.
For Cc1cccc2nc(-c3ccc(N(C)C)cc3)c(Nc3ccc4c(c3)OCO4)n12 the results were Pf Dd2 inh 7.9µM*.
Cc1nn2c(c1-c1ccccc1Oc1ccccc1)N(C(=O)c1ccccc1)CCC2 was read as Pf Dd2 inh inactive.
